Test results taken from PubChem BioAssay AID504652 (National Center for Advancing Translational Sciences (NCATS), 2011).
Hit rate of the full screen: of about 360,000 compounds, about 11,000 (3.1%) were called active. Shown is part of a subset that was picked to be rich in actives. A number with no mark means an inactive call. Rule as the data show it: active = activity change below about -30%; inactive = the rest.

Target: D(1A) dopamine receptor (Homo sapiens) (UniProt P21728)
Test: Antagonist of Human D 1 Dopamine Receptor: qHTS
Details: HEK293 TREx D1 cells, calcium flux, dopamine EC80; at 10 µM; hits give low values
Procedure, shortened: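 Inducible Hek293 Trex D1 cells (tetracycline, overnight, 30 C). Calcium dye 30–90 min RT. Antagonist mode: EC80 dopamine added after 180 s compound read.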
% is scaled to controls: 0 for no effect and ±100 for the full control effect.

Sequence of D(1A) dopamine receptor (Homo sapiens) (P21728 whole entry, looked up): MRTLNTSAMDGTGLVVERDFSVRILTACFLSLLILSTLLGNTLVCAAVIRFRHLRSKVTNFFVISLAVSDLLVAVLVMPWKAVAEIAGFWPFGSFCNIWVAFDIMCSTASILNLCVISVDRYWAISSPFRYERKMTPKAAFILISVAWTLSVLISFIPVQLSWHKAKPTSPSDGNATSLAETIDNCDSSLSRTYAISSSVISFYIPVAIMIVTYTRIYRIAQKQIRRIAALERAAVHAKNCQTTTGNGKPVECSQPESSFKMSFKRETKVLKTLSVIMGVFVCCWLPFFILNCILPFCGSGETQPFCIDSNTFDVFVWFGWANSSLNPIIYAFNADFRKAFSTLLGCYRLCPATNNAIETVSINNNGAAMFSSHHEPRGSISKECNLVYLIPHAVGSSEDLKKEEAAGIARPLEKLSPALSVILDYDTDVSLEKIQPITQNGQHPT

Row | SMILES | activity change, negative = inhibition
1 | Cc1ccc(Cl)cc1N1CCN(C(=O)C2CCC(CNS(=O)(=O)c3cccs3)CC2)CC1 (stereo unspecified) | 4.96%
2 | O=C(Nc1ccc(F)cc1)C1CCN(C(=O)c2ccc([N+](=O)[O-])cc2)CC1 | -37.8% (active)
3 | CCOC(=O)c1ccccc1NC(=O)c1nn(-c2ccc(OC)c(Cl)c2)c(=O)c2c1c1ccccc1n2C | 5.56%
4 | O=C(c1ccc(Oc2ccc(Cl)cc2)c([N+](=O)[O-])c1)N1CCCC1 | -38.6% (active)
5 | Cc1ccc2oc(=O)c3cnn(CC(=O)NCc4ccccc4Cl)c3c2c1 | 1.96%
6 | COc1ccccc1C(=O)Nc1ccc(C)c(S(=O)(=O)N2CCCCC2)c1 | -2.3%
7 | CCOc1cc(C2C(C(=O)c3ccco3)=C(O)C(=O)N2Cc2ccccc2)ccc1O (stereo unspecified) | 9.97%
8 | COc1ccccc1-c1cc(C(F)(F)F)nc(S(=O)(=O)CCCC(=O)Nc2cc(C)ccc2O)n1 | -0.269%
9 | CCn1c(=O)cc(OCC(=O)NCCCN2CCN(c3cccc(Cl)c3)CC2)c2ccccc21 | -46.8% (active)
10 | NS(=O)(=O)c1ccc(CCNc2nc(C(F)(F)F)nc3ccccc23)cc1 | -36% (active)
11 | COc1ccc(-n2ccn(CC(=O)Nc3ccc(C)c(C)c3)c(=O)c2=O)cc1OC | -0.573%
12 | Cc1cccc(-n2ccnc2SCC(=O)Nc2cc(C(F)(F)F)ccc2Cl)c1 | -5.92%
13 | Cc1ccc(C(=O)CS(C)(=O)=O)cc1 | -33.3% (active)
14 | CCN(CCn1cccn1)Cc1nc(-c2ccc(C(=O)OC)cc2)no1 | -44.5% (active)
15 | CC1CCN(S(=O)(=O)c2ccc3c(c2)N(CC(=O)NCCc2ccccc2)C(=O)CO3)CC1 | 1.55%
16 | CCOC(=O)C1CCN(C(=O)CSc2c3c(nc4ccc(Cl)cc24)CCCC3)CC1 | -13.5%
17 | O=C(COc1ccc(Cl)cc1)Nc1ccccc1OCc1cc(=O)n2ccccc2n1 | 0.395%
18 | Clc1cccc(-n2ncc3c(NCCc4ccccc4)ncnc32)c1 | -27.8%
19 | CCCCS(=O)(=O)c1oc(-c2cccs2)nc1S(=O)(=O)c1ccccc1 | 11.6%
20 | CSc1ccccc1OCc1cc(C(=O)N(C)CCc2c(C)n[nH]c2C)no1 | -4.34%
21 | NS(=O)(=O)c1ccc(Nc2nc(-c3ccccc3)cs2)cc1 | -31.8% (active)
22 | Cc1ccc(-c2nn(CCC(=O)Nc3ccc(OC(F)(F)F)cc3)c(=O)c3ccccc23)cc1 | -11%

Row | SMILES | activity change, negative = inhibition
23 | Cc1nn(-c2ccccc2)c(Cl)c1/C=C/C(=O)c1ccc(O)cc1 | -19.2%
24 | Cc1cccc(-c2noc(CCC(=O)NC3CCCC3)n2)c1 | -18.1%
25 | Nc1nc(NC(=O)/C=C/c2ccc(F)cc2)nn1-c1ccccc1 | 8.35%
26 | Cc1ccccc1CNC(=O)c1ccc(NC(=O)N2CCCCc3ccccc32)cc1 | 12.4%
27 | COc1ccc(N2CCN(S(=O)(=O)c3ccc4c(c3)N(C(C)=O)CCO4)CC2)cc1 | -18%
28 | CN(C)CCCNC(=S)N1CCN(c2nc(-c3ccccc3)cs2)CC1 | -48% (active)
29 | Cc1nc(SC(C)C)[nH]c(=O)c1Cc1ccccc1 | -31.2% (active)
30 | COc1ccc(Cn2ccnc2SCC(=O)Nc2ccc3c(c2)OCO3)cc1 | 3.36%
31 | Cc1ccc(S(=O)(=O)n2nc(-c3ccc(Cl)cc3)nc2NCc2ccccc2)cc1 | -3.44%
32 | Cc1cc(C)cc(NC(=O)c2cnc3sc(N4CCCC4)nn3c2=O)c1 | -28.3%
33 | COc1ccc(CCNC(=O)c2ccc3c(c2)sc2nc(-c4ccc(C)cc4)cn23)cc1OC | -5.29%
34 | Cc1cc2c(s1)c1cnn(Cc3cc(F)c(Cl)cc3Cl)c(=O)c1n2C | 3.83%
35 | COCCNC(=O)c1ccc2c(c1)N(Cc1cccc(Cl)c1)C(=O)c1ccccc1S2(=O)=O | 5.66%
36 | COc1ccc(OC)c(-n2nnc(-c3nc(-c4cc(OC)c(OC)c(OC)c4)no3)c2C)c1 | -6.72%
37 | CN1CCN(C(=O)/C(=C\c2cccs2)NC(=O)c2cccs2)CC1 | -40.4% (active)
38 | O=C(CCC1CCCC1)N=C1SC2CS(=O)(=O)CC2N1Cc1ccccc1 (stereo unspecified) | -43% (active)
39 | O=C(OCCN=C1NS(=O)(=O)c2ccccc21)c1cccc([N+](=O)[O-])c1 | -6.81%
40 | CCc1ccccc1OCCSc1nc(-c2cccs2)nc2cc(=O)[nH]n12 | -43.9% (active)
41 | CC1CCC(NC(=O)CNC(=O)c2ccc3ccccc3c2)CC1 (stereo unspecified) | -16.3%
42 | COc1ccc(C(=O)NC2CC2)cc1OC1CCN(Cc2ccc(SC)cc2)CC1 | -63.9% (active)
43 | CCOC(=O)c1c(C)[nH]c(CCC(=O)NCCCN2CCN(c3cccc(Cl)c3)CC2)c1C | -31.4% (active)
44 | COc1cc(NC(=O)Cn2c(=O)n(Cc3ccco3)c(=O)c3oc4ccccc4c32)cc(OC)c1 | 8.05%

Row | SMILES | activity change, negative = inhibition
45 | Nc1ncc(S(=O)(=O)Nc2ccc(OC(F)(F)F)cc2)cn1 | 18%
46 | O=S(=O)(c1ccc(Br)cc1)c1nnn2c1nc(N1CCOCC1)c1sccc12 | 0.25%
47 | COc1ccc(-n2cc(-c3ccccc3)c3c(=S)nc[nH]c32)cc1 | -0.706%
48 | COC(=O)c1c(NC(=O)C(C)Oc2ccc(Cl)c(C)c2)sc(C)c1C (stereo unspecified) | 14.5%
49 | Cc1cccc(N2CCN(S(=O)(=O)c3ccc4[nH]c5c(c4c3)CCCCC5)CC2)c1C | 0.754%
50 | COc1cccc(CNC(=O)Cn2ncn3c(cc4ccccc43)c2=O)c1 | 2.91%
51 | COc1cc(OC)c(NC(=O)N2CC3CCCN3c3ccccc32)cc1Cl (stereo unspecified) | 46.3%
52 | COc1ccc([C@H]2CC(=O)C=C(c3ccc(OC(F)(F)F)cc3)C2)cc1OC | -5.99%
53 | COc1ccc(C(=O)OCC(=O)Nc2cccc(C(C)=O)c2)cc1OC | -4.31%
54 | CS(=O)(=O)N1CCN(c2ccc(C(=O)NC3C4CC5CC(C4)CC3C5)cc2[N+](=O)[O-])CC1 (stereo unspecified) | -9.31%
55 | CC(Nc1nc(N2CCN(CCO)CC2)nc2ccccc12)c1ccccc1 (stereo unspecified) | 2.98%
56 | CCC(=O)NC(NCC1CCCO1)C(Cl)(Cl)Cl (stereo unspecified) | -13.3%
57 | O=S(=O)(NC1CCN(S(=O)(=O)c2ccc3c(c2)OCCO3)CC1)c1c(F)cccc1F | -30.3% (active)
58 | COC(=O)c1cnn(-c2ccc(C(=O)Nc3ccc(OC(F)(F)F)cc3)cc2)c1N | -10.8%
59 | Cc1nnc(N2CCC(C(=O)Nc3ccc(F)cc3)CC2)c2nn(-c3ccc(Cl)cc3)c(C)c12 | -3.69%
60 | COc1cc(C(=O)NCc2ccc3c(c2)cc(C)n3C)cc(OC)c1OC | -1.99%
61 | CCC(C(=O)Nc1cccc(-c2nc3cccnc3s2)c1C)c1ccccc1 (stereo unspecified) | -4.82%
62 | O=C(CSc1nnc(Nc2ccccc2)s1)Nc1cccnc1Cl | -65.7% (active)
63 | CCOC(=O)C(Cc1ccccc1)NC(=O)CCc1c(C)nc2c(c(C)nn2-c2ccc(C)c(C)c2)c1C (stereo unspecified) | -20.6%
64 | CCNC(=O)CC1C(=O)N(c2ccc(F)cc2)C(=O)N1Cc1ccc(C)cc1 (stereo unspecified) | -4.84%
65 | COc1cccc(C2C(C(=O)Nc3ccc(C)cc3C)=C(C)Nc3c(C(=O)Nc4ccccc4)cnn32)c1 (stereo unspecified) | 0.0774%
66 | CCOc1ccc(NC(=O)c2ncoc2-c2ccco2)cc1 | 0.181%

Row | SMILES | activity change, negative = inhibition
67 | Cc1ccc(OC(=O)CSc2nnc(-c3cccs3)o2)cc1 | -6.25%
68 | COc1ccc(CC(=O)N2N=C(C)CC2(O)C(F)(F)F)cc1 (stereo unspecified) | -2.03%
69 | CCN(CC)c1ccc(NC(=O)CN2CCN(CC(=O)Nc3ccc(Cl)cc3)CC2)cc1 | 7.6%
70 | CC(C)Cn1c(-c2ccc(S(=O)(=O)N3CCOCC3)cc2)csc1=Nc1cc(Cl)ccc1Cl | -0.499%
71 | CCCCOc1ccc(CSC(=N)N)cc1[N+](=O)[O-] | 25.1%
72 | CC(=O)Nc1ccc(S(=O)(=O)N2CCCC2C(=O)O)cc1 (stereo unspecified) | 2.28%
73 | O=C(CSc1ncc(-c2ccccc2)[nH]1)Nc1ccc(F)cc1F | -8.22%
74 | CCOc1ccccc1CNC(=O)c1ccc2c(c1)nc1n2CCC(C)C1 (stereo unspecified) | -12.2%
75 | CCN1CCN(CCCNC(=O)c2ccc3c(c2)sc2nc(-c4ccc(OC)cc4)cn23)CC1 | -14.6%
76 | CC(=O)c1ccc(NC(=O)CSc2nc(-c3ccccc3F)nc3c2c(=O)n(C)c(=O)n3C)cc1 | -0.158%
77 | Cc1ccc(C(C)NC(=O)Cn2nc(C)c([N+](=O)[O-])c2C)cc1 (stereo unspecified) | -12%
78 | COc1ccccc1C(=O)OCc1cc(=O)n2nc(-c3cccs3)sc2n1 | -28%
79 | Cc1ccc(CSc2nc3ccsc3c(=O)n2CCC(C)C)cc1 | 13.8%
80 | O=C(CCN1CCN(c2ccccc2)CC1)NNC(=S)Nc1ccccc1 | -7.38%
81 | O=C(CCSCc1cccc(F)c1)NCc1ccccc1 | -0.666%
82 | CN(CC(=O)Nc1ccc(F)cc1)C(=O)c1ccc(-c2ccc(Cl)cc2)o1 | -13.8%
83 | O=S(=O)(Nc1ccc2nc(-c3cccc(Cl)c3)oc2c1)c1ccccc1 | 2.59%
84 | CCc1nc2ccc(C(=O)N3CCN(c4cc(Cl)ccc4C)CC3)cc2nc1CC | 4.25%
85 | COc1ccc(C2=NC(c3ccncc3)=Nc3ccc(Br)cc3N2)cc1 | -11.7%
86 | NC(=O)c1ccc(NC(=O)COC(=O)c2c3c(nc4ccccc24)/C(=C\c2ccc4c(c2)OCO4)CCC3)cc1 | -7.23%
